Experimental data reported in PubChem BioAssay.
Calls of active or inactive are those of the source. Unless noted, the rule behind the calls is not given here.

What was measured:
[1] = system: XIP peptide (Xip251-270) binding; experiment: small-molecule binders of XIP peptide, primary screen, biochemical, small-molecule microarray, fluorescence 635/667 nm, 0.1 µg/mL protein (AID 1182); conditions: fluorescent protein binding, 635 nm, higher = more signal, called active from +8 up or from −8 down
XIP peptide (Xip251-270) = experiment: small-molecule binders of XIP peptide, primary screen, biochemical, small-molecule microarray, fluorescence 635/667 nm, 0.5 µg/mL protein (AID 1183); conditions: small-molecule microarray binding, fluorescence 635 nm; higher = more signal
[2] = Plasmodium falciparum growth inhibition, primary screen, strain 3D7, DAPI fluorescence, 100 nL (AID 1184);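 note: parasites grown inside human red blood cells in medium with human serum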; conditions: P. falciparum 3D7 growth, 3 d, higher = more signal
[3] = target: Homeobox protein Hox-A13 (Mus musculus) (UniProt Q62424); experiment: inhibitors of HoxA13-DNA binding, primary screen, biochemical, fluorescence polarization, labeled oligonucleotide (AID 1185); conditions: 15 min, higher = more signal, called active from +8 up or from −8 down
[4] = inhibitors of hydroxyurea-induced Chk1 phosphorylation, primary screen, imaging, HeLa, phospho-Chk1 antibody, percent positive cells (AID 1186); conditions: hydroxyurea-induced phospho-Chk1 immunofluorescence imaging, higher = more signal
[5] = inhibitors of hydroxyurea-induced Chk1 phosphorylation, primary screen, imaging, HeLa, phospho-Chk1 nuclear intensity (AID 1187); conditions: hydroxyurea-induced phospho-Chk1 immunofluorescence imaging, higher = more signal

Homeobox protein Hox-A13 (Mus musculus), sequence (Q62424 whole entry, looked up): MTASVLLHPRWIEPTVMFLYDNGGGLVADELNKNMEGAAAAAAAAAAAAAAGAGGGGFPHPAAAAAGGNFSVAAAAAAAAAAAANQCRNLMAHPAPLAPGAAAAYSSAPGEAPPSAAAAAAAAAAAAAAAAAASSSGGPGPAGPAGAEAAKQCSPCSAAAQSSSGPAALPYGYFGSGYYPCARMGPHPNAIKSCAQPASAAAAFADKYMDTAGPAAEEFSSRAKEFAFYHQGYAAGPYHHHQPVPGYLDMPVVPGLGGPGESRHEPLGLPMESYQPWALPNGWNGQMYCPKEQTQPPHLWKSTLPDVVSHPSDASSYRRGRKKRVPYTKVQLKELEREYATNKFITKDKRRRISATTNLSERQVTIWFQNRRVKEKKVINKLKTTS

| SMILES | composite z-score [1] | composite z-score (XIP peptide (Xip251-270)) | z-score [2] | z-score [3] | z-score [4] | z-score [5] |
| --- | --- | --- | --- | --- | --- | --- |
| O=C1[C@@]23C=C(Br)[C@H](C[C@@H]2COC3)[C@@]12CO2 | -0.0944 (inactive) | 0.0556 | 2.53 | 0.786 (inactive) | 0.854 (inactive) | 0.352 (inactive) |
| COCCOC(=O)N1C(=O)[C@@]2(c3cc(C#CCNC(N)=O)ccc31)[C@H](c1ccc(O)cc1)N1[C@H](c3ccccc3)[C@H](c3ccccc3)OC(=O)[C@H]1[C@@H]2C(N)=O | -0.256 (inactive) | 0.124 | 0.228 | -0.531 (inactive) | -0.0933 (inactive) | -0.0072 (inactive) |
| COCC1C2CC[C@H]3C(OCc4ccc(OC)cc4)OC[C@]4(C)[C@H]3C2=C(CN4C(=O)OC(C)(C)C)[C@H](C)C1COC (some centres not stated) | -0.272 (inactive) | 0.682 | -0.821 | -4.09 (inactive) | -0.615 (inactive) | -0.719 (inactive) |
| C=C(COC)/C(=C/C[C@@H](OC(C)=O)c1ccc(CO)o1)c1cc(C(=O)OC)ccc1OC | 0.824 (inactive) | 0.147 | 0.0394 | -4.84 (inactive) | -1.06 (inactive) | -1.26 (inactive) |
| C=C[C@H](C)[C@H](OC(=O)Nc1ccc(OC)cc1)c1ccc(OCCO)cc1 | 0.526 (inactive) | -0.0503 | -1.15 | -4.59 (inactive) | -0.806 (inactive) | -0.261 (inactive) |
| C[C@]1(C(=O)O)c2ccccc2C(=O)N(Cc2ccc(OC(F)(F)F)cc2)[C@H]1c1ccc(CO)cc1 | -0.336 (inactive) | -1.05 | 0.465 | -4.09 (inactive) | -0.159 (inactive) | -0.344 (inactive) |
| CCOC(=O)C[C@H]1[C@H](OC(=O)c2cc3ccccc3oc2=O)[C@@H](NC(=O)c2ccc3ccccc3c2)c2cc(OCCCO)ccc2N1C(=O)Cc1ccc(OC)cc1 | 0.515 (inactive) | 0.335 | -0.791 | -2.96 (inactive) | 0.204 (inactive) | -0.322 (inactive) |
| CCCCCN1CC=CC23O[C@@H]4/C=C\CCC(C)OC(=O)C4[C@H]2C(=O)N(CCCCCCO)[C@@H]3C1=O (some centres not stated) | 0.185 (inactive) | 0.459 | 0.162 | -4.71 (inactive) | -0.0032 (inactive) | 0.453 (inactive) |
| CN1C(=O)C2C=CC(C(O)c3cc(C(F)(F)F)cc(C(F)(F)F)c3)N(Nc3ccccc3)C2C1=O (configuration not stated) | 1.9 (inactive) | 0.128 | 1.08 | -3.84 (inactive) | -0.0145 (inactive) | 0.0934 (inactive) |
| COCCOC(=O)N1C(=O)[C@@]2(c3cc(C#CCNC(N)=O)ccc31)[C@H](c1ccc(OCCO)cc1)N1[C@H](c3ccccc3)[C@H](c3ccccc3)OC(=O)[C@H]1[C@@H]2C(=O)NC[C@H](O)c1ccccc1 | 0.586 (inactive) | 0.644 | -0.599 | -1.94 (inactive) | -0.3 (inactive) | -0.102 (inactive) |
| C=CCC(OC(C)=O)[C@@H]1[C@@H](N(Cc2ccc(-c3ccccc3)cc2)C(=O)Cc2ccc(F)cc2)c2cc(OCCCO)ccc2N1C(=O)Cc1ccc2ccccc2c1 (some centres not stated) | -0.632 (inactive) | 0.233 | -1.3 | -1.5 (inactive) | 0.433 (inactive) | -0.048 (inactive) |
| COCC(=C=CC[C@@H](O)c1ccc(OCCO)cc1)CCO | 0.474 (inactive) | 0.429 | -1.46 | -3.22 (inactive) | -0.321 (inactive) | 0.301 (inactive) |
| COCCOC(=O)N1C(=O)[C@@]2(c3cc(C#CCCO)ccc31)[C@H](C(N)=O)[C@H]1C(=O)O[C@H](c3ccccc3)[C@H](c3ccccc3)N1[C@@H]2c1ccc(OCCO)cc1 | 1.56 (inactive) | 0.769 | -0.624 | -1.24 (inactive) | 0.0923 (inactive) | -0.0574 (inactive) |
| COc1ccc([Si](C)(C)[C@@H]2[C@@H](CCn3cc([C@H](O)c4ccccc4)nn3)O[C@]3(C(=O)N(c4ccccc4)c4ccccc43)[C@H]2C)cc1 | -0.17 (inactive) | 0.559 | -1.73 | -3.01 (inactive) | -0.431 (inactive) | -0.361 (inactive) |
| COCCCNC(=O)[C@@H]1c2ccccc2C(=O)N(C2Cc3ccccc3C2)[C@H]1c1ccc(CO)cc1 | -0.295 (inactive) | 0.583 | -0.804 | -2.44 (inactive) | -0.533 (inactive) | -0.726 (inactive) |
| CC1CC/C=C\[C@H]2OC34C=CCN(C(C)(C)C)C(=O)[C@H]3N(C(CO)C(C)C)C(=O)[C@@H]4C2C(=O)O1 (some centres not stated) | 1.27 (inactive) | -0.142 | -0.459 | -5.73 (inactive) | 0.015 (inactive) | 0.277 (inactive) |
| O=C(CS)NCCCCCCNC(=O)[C@@H]1C[C@@H]2C(=O)NCC(=O)N2[C@@H]1c1ccc(O)cc1 | 1.06 (inactive) | 0.897 | 0.271 | -1.63 (inactive) | -0.0858 (inactive) | 0.201 (inactive) |
